From PubChem BioAssay (NCI)
This is part of a sample that, as a whole, favours compounds with a hit. Of some 83,000 tested, about 20% had one in any assay.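 For each line, cells grew in 96-well plates with the test compound present at a single concentration for 48 hours.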 Values without a mark were called inactive. The source made the active and inactive calls. The calls were made as follows: active = growth percent below 10; inactive = the rest.

Assays:
Assay in all cases: NCI-60 one-dose screen, 48 h (100 = growth as untreated, 0 = no growth, -100 = all killed)
Conditions in all cases: 10 µM unless noted
NCI-H23 lung = system: NCI-H23 lung
NCI-H226 lung = system: NCI-H226 lung
NCI-H322M lung = system: NCI-H322M lung
HOP-62 NSCLC = system: HOP-62 NSCLC
NCI-H460 lung = system: NCI-H460 lung
HOP-92 NSCLC = system: HOP-92 NSCLC
NCI-H522 lung = system: NCI-H522 lung
A549/ATCC NSCLC = system: A549/ATCC NSCLC
786-0 renal = system: 786-0 renal
COLO 205 colon = system: COLO 205 colon
DU-145 prostate = system: DU-145 prostate
K-562 leukemia = system: K-562 leukemia
MALME-3M melanoma = system: MALME-3M melanoma
MDA-MB-231 breast = system: MDA-MB-231 breast
RXF 393 renal = system: RXF 393 renal
SF-268 CNS = system: SF-268 CNS
SF-295 CNS = system: SF-295 CNS
SF-539 CNS = system: SF-539 CNS
UACC-257 melanoma = system: UACC-257 melanoma
M14 melanoma = system: M14 melanoma

SMILES | growth (NCI-H23 lung) | growth (NCI-H226 lung) | growth (NCI-H322M lung) | growth (HOP-62 NSCLC) | growth (NCI-H460 lung) | growth (HOP-92 NSCLC) | growth (NCI-H522 lung) | growth (A549/ATCC NSCLC) | growth (786-0 renal) | growth (COLO 205 colon) | growth (DU-145 prostate) | growth (K-562 leukemia) | growth (MALME-3M melanoma) | growth (MDA-MB-231 breast) | growth (RXF 393 renal) | growth (SF-268 CNS) | growth (SF-295 CNS) | growth (SF-539 CNS) | growth (UACC-257 melanoma) | growth (M14 melanoma)
COc1cc2c(c(Br)c1N)-c1cc(Br)c(N)cc1C2=O | 49.9% | -24.1% (active) | 71.2% | 60.8% | 45.7% | 54.9% | 70.5% | 83.5% | 58.8% | 79.3% | 79.1% | 94.9% | 76.7% | 29.2% | 69.9% | 61.6% | 57.2% | 37% | 92.3% | 91.1%
c1cc2ccc3cc2cc1CNCCN1CCNCc2ccc4ccc(cc4c2)CNCCN(CCNC3)CCNCc2ccc3ccc(cc3c2)CNCC1 | -7% (active) | 6.46% (active) | 56.3% | 60.3% | 16.1% | -17.9% (active) | 0.768% (active) | 2.2% (active) | 89.7% | -32.7% (active) | -10.1% (active) | 12.6% | -13% (active) | -23.7% (active) | 11.4% | -13.6% (active) | 66.8% | -41% (active) | 100% | 96.3%
O=C(N=c1n(-c2ccccc2)nc2n1CCN2C1=NCCN1C(=O)c1ccc(Cl)cc1)c1ccc(Cl)cc1 | 75.9% | 93.2% | 86.9% | 93.5% | 60.6% | 120% | 64.2% | 65.4% | 83.1% | 75.1% | 92.2% | 47.1% | 91.2% | 82.4% | 48.6% | 72.9% | 86.2% | 80.2% | 103% | 62.5%
C#C[C@]1(O)CC[C@H]2[C@@H]3CC=C4c5nc(Nc6ccc(OC)cc6OC)sc5CC[C@]4(C)[C@H]3CC[C@@]21C | 34.6% | 24.2% | 37% | -11.5% (active) | 12.4% | 10.4% | 23% | 9.68% (active) | -54.7% (active) | -43.2% (active) | 39% | 6.12% (active) | -21.8% (active) | 1.72% (active) | -60% (active) | 4.95% (active) | -66.3% (active) | -59.5% (active) | -20.3% (active) | -41.4% (active)
Nc1cc(NN=C(c2ccc(O)cc2)c2ccc(O)cc2)c([N+](=O)[O-])cc1[N+](=O)[O-] | -58.3% (active) | 61.8% | 110% | -10.2% (active) | -60.1% (active) | 60.5% | -82% (active) | -49.6% (active) | -93.9% (active) | -52.8% (active) | 91.3% | 78.4% | 105% | 54.4% | -69.9% (active) | 81.8% | 75.8% | -55.3% (active) | -60.6% (active) | -52.9% (active)
CCCCOC(=O)c1c(C)[nH]c(/C=C2\N=C(c3ccc[nH]3)C=C2OC)c1C | -11.3% (active) | -0.091% (active) | -10.5% (active) | 2.13% (active) | 6.62% (active) | -17% (active) | -41.3% (active) | -9.07% (active) | -32.6% (active) | -29.2% (active) | 18.5% | 9.48% (active) | -56.5% (active) | -49.7% (active) | -12.6% (active) | 19.9% | -61.9% (active) | -36.2% (active) | -12% (active) | -18.6% (active)
COc1ccc(C(=O)c2nccc3cc(OC)c(OC)cc23)cc1OC | 51.9% | 97% | 120% | 95.3% | 103% | 78.5% | 33.4% | 98.3% | 109% | 126% | 104% | 103% | 103% | 85% | 99.4% | 89.3% | 92.6% | 94.3% | -11.2% (active) | 89.3%
O=C(Nc1cc(F)cc2cccnc12)c1cnc(N2CCNCC2)cn1 | 83.4% | 100% | 69.3% | 85.2% | 80.6% | 49.1% | 54.5% | 88.1% | 89.1% | 13.9% | 75.2% | 19.8% | 59.6% | 71.8% | 54.1% | 77.4% | 89.3% | 85.5% | 88% | 86.1%
CCCn1ccnc1C(O)c1ccc(OCc2ccccc2)c(OC)c1 (stereo not given) | 90.7% | 97.4% | 90.1% | 87.5% | 103% | 68.1% | 66.1% | 97.7% | 96.6% | 93.2% | 104% | 107% | 80.9% | 93.7% | 112% | 93.4% | 76.4% | 92.8% | 93.6% | 97.2%
C[C@H]1[C@H](C)CC[C@]2(C(=O)O)CC[C@]3(C)C(=CC[C@@H]4[C@@]5(C)C/C(=C/c6ccco6)C(=O)C(C)(C)[C@@H]5CC[C@]43C)[C@H]12 | -81.1% [100 µM] (active) | -52.3% [100 µM] (active) | -73.4% [100 µM] (active) | -75.7% [100 µM] (active) | -55.6% [100 µM] (active) | -87.7% [100 µM] (active) | -82.7% [100 µM] (active) | -52.5% [100 µM] (active) | -40.3% [100 µM] (active) | -60.9% [100 µM] (active) | -73.1% [100 µM] (active) | 7.11% [100 µM] (active) | -86% [100 µM] (active) | -81.5% [100 µM] (active) | -84% [100 µM] (active) | -58.7% [100 µM] (active) | -79.4% [100 µM] (active) | -80.1% [100 µM] (active) | -39.1% [100 µM] (active) | -43.6% [100 µM] (active)
C[n+]1c(-c2ccccc2)c2cc(N)ccc2c2ccccc21 | 27.5% | 26.3% | 70.8% | 63.8% | 28.4% | 54.5% | -5.84% (active) | 44.4% | 55.3% | 16.7% | 43.8% | 33.4% | -19.5% (active) | 70.8% | 58.9% | -6.88% (active) | 75.6% | 28.5% | 8.1% (active) | 74.3%
COc1cc(/C=C/C(=O)/C=C/c2ccc(-n3ccnc3C)cc2)ccc1O | 64% | 89.1% | 100% | 88.5% | 81.2% | 95.1% | 81.4% | 62.1% | 97.2% | 60.1% | 54% | 13.2% | 101% | 97.1% | 47.8% | 49.9% | 84.3% | -0.75% (active) | 89.3% | 111%
COc1cc(C)cc2oc3oc(=O)c(C(=O)c4cc5cc(Br)ccc5o4)cc3c(=O)c12 | 107% | 96.7% | 97.3% | 104% | 107% | 102% | 101% | 102% | 110% | 125% | 113% | 103% | 98.8% | 105% | 116% | 95% | 103% | 96.8% | 105% | 100%
COc1ccc(C2CC(c3cc(OC)c(OC)c(OC)c3)=NN2C(C)=O)cc1OCC(=O)Nc1nc2ccc(C(F)(F)F)cc2s1 (stereo not given) | 67.3% | 40.2% | 79.6% | 57.1% | 67.6% | -3.98% (active) | 66.6% | 50.5% | 60.1% | 85% | 48.5% | 83.8% | 68.7% | 44.8% | 33.5% | 71.3% | 61.4% | -32.9% (active) | 67.1% | 68%
CSc1nc(N)c(N=Nc2ccc(S(=O)(=O)Nc3nnc(C)s3)cc2)c(=O)[nH]1 | 107% | 100% | 109% | 104% | 106% | 108% | 103% | 115% | 114% | 96.3% | 101% | 138% | 109% | 103% | 110% | 101% | 133% | 109% | 117% | 101%
